Calls of active or inactive are those of the source.
Experiments:
[1] = small molecules captured by biotinylated probe aFSTL3 – biochemical, small-molecule microarray, fluorescence 635/667, stem cell growth factor project, primary screen (AID 1064); conditions: higher = more signal;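 note: measures binding of the biotinylated anti-FSTL3 antibody to printed compounds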
[2] = binders from COS7 lysate, DM2A8 probe, primary screen, torsin A project, cell lysate, small-molecule microarray, fluorescence 635/667 (AID 1065); conditions: higher = more signal, COS7 lysate expressing mutant human TOR1A
[3] = small molecules captured by biotinylated probe aFGF2 – biochemical, small-molecule microarray, fluorescence 635/667, stem cell growth factor project, primary screen (AID 1067); conditions: higher = more signal;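 note: measures binding of biotinylated aFGF2 protein to printed compounds on slides; z-score merges feature fluorescence and signal-to-noise across triplicate slides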
[4] = small molecules captured by biotinylated probe aFGF10 – biochemical, small-molecule microarray, fluorescence 635/667, stem cell growth factor project, primary screen (AID 1071); conditions: higher = more signal;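 note: score merges 667 nm spot intensity and signal to noise from triplicate slides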
[5] = target: Neurogenic locus notch homolog protein 2 (Homo sapiens) (UniProt Q04721); assay: small molecules binding Notch2 protein – biochemical, small-molecule microarray, 635 nm fluorescence, stem cell growth factors, primary screen (AID 1073); conditions: higher = more signal
[6] = target: Pro-neuregulin-1, membrane-bound isoform (Homo sapiens) (UniProt Q02297); assay: small molecules binding neuregulin-1 protein – biochemical, small-molecule microarray, fluorescence 635/667, psychiatric disease protein project, primary screen (AID 1075); conditions: NRG1 binding, 635 nm fluorescence, higher = more signal;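 note: score combines 667 nm spot fluorescence with signal to noise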
[7] = test system: Neuregulin-1 EGF-like domain; assay: small molecules binding NRG1 EGF domain – biochemical, small-molecule microarray, 635 nm fluorescence, primary screen (AID 1081); conditions: higher = more signal;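 note: binding of the protein to compounds printed on small-molecule microarray slides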
[8] = FRG1 expression reporter modulators in myotubes – cell-based, C2C12 myotubes, firefly/Renilla luciferase, luminescence, FRG1 inhibition for FSHD, primary screen (AID 1084); conditions: FRG1 promoter luciferase, higher = more signal, called active from +8 up or from −8 down
[9] = small molecules captured by biotinylated probe aFST – biochemical, small-molecule microarray, fluorescence 635/667, stem cell growth factor project, primary screen (AID 1086); conditions: higher = more signal;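 note: score merges 667 nm fluorescence with signal-to-noise of each printed compound spot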
[10] = binders of probe aHhip on microarray, primary screen, stem cell growth factor project, biochemical, small-molecule microarray, fluorescence 635/667 (AID 1087); conditions: higher = more signal;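 note: score merges spot fluorescence at 667nm with spot signal to noise ratio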
[11] = test system: PRMT1 (protein arginine N-methyltransferase 1); assay: small molecules binding arginine methyltransferase PRMT1 – biochemical, small-molecule microarray, 635 nm fluorescence, primary screen (AID 1088); conditions: higher = more signal;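 note: binding of Prmt1 protein to compounds spotted on small-molecule microarray slides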
[12] = growth effects on S. cerevisiae YJM789 – YJM789 clinical isolate, OD600, 24 h, basal, primary screen (AID 1089); conditions: higher = more signal, called active from +8 up or from −8 down;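 note: growth of clinical yeast isolate S. cerevisiae YJM 789 seeded 1000 cells per well; test concentration not given here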
[13] = S. pombe growth modifiers, basal conditions – strain 972, OD600, 24 h, no modulator, primary screen (AID 1090);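 note: basal condition with compound alone and no growth modifier present; test concentration not given here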; conditions: S. pombe 972 growth, higher = more signal, called active from +8 up or from −8 down
[14] = budding yeast growth modifiers under rapamycin – strain BY4716, OD600, 96 h, primary screen (AID 1091); note: test concentration not given here; conditions: S. cerevisiae BY4716 + rapamycin, higher = more signal, called active from +8 up or from −8 down
[15] = target: Torsin-1A-interacting protein 2 (Homo sapiens) (UniProt Q8NFQ8); assay: small molecules binding lysate-expressed LULL1 – cell lysate, human LULL1 lysate, 635/667 nm fluorescence, primary screen (AID 1092); conditions: small-molecule microarray, hLULL1 lysate binding, 635 nm fluorescence; higher = more signal;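 note: probe is lysate of COS7 cells overexpressing human LULL1; score merges per-feature 667 nm fluorescence with signal-to-noise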
[16] = optical density change of DRC41 E. coli – strain DRC41, OD650, 24 h, E. coli filamentation project, primary screen (AID 1093);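 note: MC1000 strain lacking acrAB efflux and sulA so SOS filamentation is blocked; test concentration not given here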; conditions: E. coli DRC41 growth, higher = more signal, called active from +8 up or from −8 down
[17] = probe aLefty2 binding to arrayed compounds – biochemical, biotinylated probe, 635/667 nm fluorescence, primary screen (AID 1094); conditions: small-molecule microarray, higher = more signal;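 note: score merges spot fluorescence near 667 nm with spot signal-to-noise ratio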
[18] = test system: Noggin (protein binding on small-molecule microarray); assay: small molecules binding Noggin protein – biochemical, 635/667 nm fluorescence, primary screen (AID 1095); conditions: 635 nm fluorescence, higher = more signal;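 note: score merges 667 nm feature fluorescence with signal to noise over triplicate slides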
[19] = target: Neurogenic locus notch homolog protein 3 (Homo sapiens) (UniProt Q9UM47); assay: small molecules binding NOTCH3 protein – biochemical, 635/667 nm fluorescence, primary screen (AID 1096); conditions: small-molecule microarray, 635 nm fluorescence, higher = more signal
[20] = probe aEGFR binding to arrayed compounds – biochemical, biotinylated probe, 635/667 nm fluorescence, primary screen (AID 1097); conditions: small-molecule microarray, higher = more signal;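 note: probe is a biotinylated anti-EGFR antibody binding compounds printed on slides; score combines fluorescence near 667 nm and signal to noise of each spot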

Chain of Neurogenic locus notch homolog protein 2 (Homo sapiens) (Q04721 whole entry, looked up, canonical isoform): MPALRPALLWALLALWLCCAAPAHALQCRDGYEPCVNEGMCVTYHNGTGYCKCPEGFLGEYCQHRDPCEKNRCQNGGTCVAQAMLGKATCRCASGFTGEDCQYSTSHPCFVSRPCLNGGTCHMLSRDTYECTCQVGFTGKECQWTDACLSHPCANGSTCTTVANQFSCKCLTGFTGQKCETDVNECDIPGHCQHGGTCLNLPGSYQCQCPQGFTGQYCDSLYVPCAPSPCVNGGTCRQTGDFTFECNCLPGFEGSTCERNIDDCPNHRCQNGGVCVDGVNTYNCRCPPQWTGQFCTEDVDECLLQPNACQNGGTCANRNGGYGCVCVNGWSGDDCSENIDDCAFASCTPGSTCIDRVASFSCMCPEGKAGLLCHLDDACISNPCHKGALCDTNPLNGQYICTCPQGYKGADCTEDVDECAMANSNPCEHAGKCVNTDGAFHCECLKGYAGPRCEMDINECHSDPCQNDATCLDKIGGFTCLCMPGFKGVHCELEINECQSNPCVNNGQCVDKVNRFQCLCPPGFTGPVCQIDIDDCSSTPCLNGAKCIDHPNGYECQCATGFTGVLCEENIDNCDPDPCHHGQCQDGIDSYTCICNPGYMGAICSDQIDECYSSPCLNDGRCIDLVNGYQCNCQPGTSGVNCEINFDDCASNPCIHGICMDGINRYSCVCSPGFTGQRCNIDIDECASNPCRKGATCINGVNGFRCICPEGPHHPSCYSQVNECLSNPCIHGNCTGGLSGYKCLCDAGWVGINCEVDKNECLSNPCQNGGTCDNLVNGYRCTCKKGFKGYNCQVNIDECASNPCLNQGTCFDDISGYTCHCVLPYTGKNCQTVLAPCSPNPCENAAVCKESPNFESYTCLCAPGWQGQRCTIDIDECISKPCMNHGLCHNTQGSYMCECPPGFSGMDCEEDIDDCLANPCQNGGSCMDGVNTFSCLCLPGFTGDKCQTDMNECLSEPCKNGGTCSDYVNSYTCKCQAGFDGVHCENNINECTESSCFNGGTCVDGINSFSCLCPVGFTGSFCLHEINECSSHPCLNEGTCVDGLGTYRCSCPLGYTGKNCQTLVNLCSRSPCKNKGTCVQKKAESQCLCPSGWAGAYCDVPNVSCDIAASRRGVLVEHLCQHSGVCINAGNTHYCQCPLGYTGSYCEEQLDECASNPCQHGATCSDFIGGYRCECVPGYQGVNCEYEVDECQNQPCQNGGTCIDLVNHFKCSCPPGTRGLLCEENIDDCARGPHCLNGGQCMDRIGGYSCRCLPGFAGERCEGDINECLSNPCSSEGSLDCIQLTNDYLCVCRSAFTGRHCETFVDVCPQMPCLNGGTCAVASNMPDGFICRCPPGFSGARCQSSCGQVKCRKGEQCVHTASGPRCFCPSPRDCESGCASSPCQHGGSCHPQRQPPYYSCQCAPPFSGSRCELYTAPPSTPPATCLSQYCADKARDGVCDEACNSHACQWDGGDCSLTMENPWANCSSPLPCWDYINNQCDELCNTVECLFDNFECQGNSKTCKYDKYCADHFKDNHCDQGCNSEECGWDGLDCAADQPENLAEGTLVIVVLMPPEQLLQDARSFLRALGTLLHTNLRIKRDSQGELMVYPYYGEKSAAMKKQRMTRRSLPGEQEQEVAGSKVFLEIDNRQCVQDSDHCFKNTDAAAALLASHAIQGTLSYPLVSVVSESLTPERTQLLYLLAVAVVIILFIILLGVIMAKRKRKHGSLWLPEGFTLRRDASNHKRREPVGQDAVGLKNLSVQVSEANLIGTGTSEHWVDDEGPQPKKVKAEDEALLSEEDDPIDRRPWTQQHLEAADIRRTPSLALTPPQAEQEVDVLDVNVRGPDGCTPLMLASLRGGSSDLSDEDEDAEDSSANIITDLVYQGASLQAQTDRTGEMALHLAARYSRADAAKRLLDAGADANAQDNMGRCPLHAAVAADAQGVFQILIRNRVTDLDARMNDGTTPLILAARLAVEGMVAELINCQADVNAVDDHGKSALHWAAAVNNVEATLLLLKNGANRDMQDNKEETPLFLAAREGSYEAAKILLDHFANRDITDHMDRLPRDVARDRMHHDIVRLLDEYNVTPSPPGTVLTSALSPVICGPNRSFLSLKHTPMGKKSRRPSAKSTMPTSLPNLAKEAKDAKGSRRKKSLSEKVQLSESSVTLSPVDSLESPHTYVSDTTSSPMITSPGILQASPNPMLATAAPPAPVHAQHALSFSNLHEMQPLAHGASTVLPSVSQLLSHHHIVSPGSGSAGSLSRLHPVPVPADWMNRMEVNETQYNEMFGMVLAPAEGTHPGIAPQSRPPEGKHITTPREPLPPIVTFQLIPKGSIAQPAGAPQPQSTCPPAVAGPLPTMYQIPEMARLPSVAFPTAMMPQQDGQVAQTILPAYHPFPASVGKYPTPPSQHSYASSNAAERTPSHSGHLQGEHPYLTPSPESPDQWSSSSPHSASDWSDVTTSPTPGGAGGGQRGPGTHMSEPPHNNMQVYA
Chain of Pro-neuregulin-1, membrane-bound isoform (Homo sapiens) (Q02297 whole entry, looked up, the tested form may be a part, canonical isoform): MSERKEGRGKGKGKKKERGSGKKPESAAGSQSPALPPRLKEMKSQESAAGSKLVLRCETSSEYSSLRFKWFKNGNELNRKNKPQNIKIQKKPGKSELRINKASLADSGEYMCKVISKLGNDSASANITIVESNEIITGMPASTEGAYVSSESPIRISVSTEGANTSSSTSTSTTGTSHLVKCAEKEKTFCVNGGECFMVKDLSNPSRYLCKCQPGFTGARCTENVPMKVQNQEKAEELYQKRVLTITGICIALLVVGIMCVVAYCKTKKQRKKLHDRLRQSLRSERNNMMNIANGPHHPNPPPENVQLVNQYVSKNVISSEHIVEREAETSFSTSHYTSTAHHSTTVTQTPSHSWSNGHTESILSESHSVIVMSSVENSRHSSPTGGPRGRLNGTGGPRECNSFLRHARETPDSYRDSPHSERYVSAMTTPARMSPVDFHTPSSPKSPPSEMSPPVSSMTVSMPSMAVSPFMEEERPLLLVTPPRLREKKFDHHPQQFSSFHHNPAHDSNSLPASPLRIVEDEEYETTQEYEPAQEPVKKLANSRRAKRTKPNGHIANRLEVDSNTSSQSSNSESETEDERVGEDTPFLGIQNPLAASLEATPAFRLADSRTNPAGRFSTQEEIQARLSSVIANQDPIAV
Chain of Torsin-1A-interacting protein 2 (Homo sapiens) (Q8NFQ8 whole entry, looked up): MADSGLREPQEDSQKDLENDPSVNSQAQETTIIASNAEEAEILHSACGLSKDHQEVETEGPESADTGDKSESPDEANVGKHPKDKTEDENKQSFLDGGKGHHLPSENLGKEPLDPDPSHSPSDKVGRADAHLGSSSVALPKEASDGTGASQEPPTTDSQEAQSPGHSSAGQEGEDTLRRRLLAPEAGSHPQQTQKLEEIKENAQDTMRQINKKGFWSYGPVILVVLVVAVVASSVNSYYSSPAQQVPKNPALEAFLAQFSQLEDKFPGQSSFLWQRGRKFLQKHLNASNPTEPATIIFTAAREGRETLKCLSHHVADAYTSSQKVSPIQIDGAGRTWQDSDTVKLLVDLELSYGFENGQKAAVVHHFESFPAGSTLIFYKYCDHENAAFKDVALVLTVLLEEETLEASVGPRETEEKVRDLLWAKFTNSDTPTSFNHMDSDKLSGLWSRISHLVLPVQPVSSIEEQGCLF

| Structure (SMILES) | composite z-score [1] | composite z-score [2] | composite z-score [3] | composite z-score [4] | composite z-score [5] | composite z-score [6] | composite z-score [7] | z-score [8] | composite z-score [9] | composite z-score [10] | composite z-score [11] | z-score [12] | z-score [13] | z-score [14] | composite z-score [15] | z-score [16] | composite z-score [17] | composite z-score [18] | composite z-score [19] | composite z-score [20] |
| --- | --- | --- | --- | --- | --- | --- | --- | --- | --- | --- | --- | --- | --- | --- | --- | --- | --- | --- | --- | --- |
| COCCOC(=O)N1C(=O)[C@@]2(c3cc(C#CCNC(N)=O)ccc31)[C@H](C(=O)N1CCCCCCC1)[C@H]1C(=O)O[C@H](c3ccccc3)[C@H](c3ccccc3)N1[C@@H]2c1ccc(O)cc1 | 0.333 | 0.189 | -0.0557 | 0.159 | 0.845 | 0.571 | 0.596 | -0.134 (inactive) | 0.706 | 0.0066 | 1.41 | 0.355 (inactive) | -0.216 (inactive) | 0.903 (inactive) | 1.66 | 0.0623 (inactive) | 0.111 | 1.46 | 1.08 | -0.0381 |
| O=C1NC(=O)C2C1C=CC(C(O)c1ccc(Br)cc1)N2Nc1ccccn1 (stereo not given) | 0.253 | 0.156 | 0.0969 | 1.05 | 1.39 | 1.8 | 0.95 | -0.383 (inactive) | 0.331 | -0.0296 | 0.215 | -1.26 (inactive) | 0.61 (inactive) | -0.683 (inactive) | 1.18 | -0.931 (inactive) | 0.119 | 0.248 | 0.63 | 0.315 |
| O=C1OCC=C[C@H]2OC34C=CCN(c5ccc(Cl)cc5)C(=O)[C@H]3N(CCCCCO)C(=O)[C@@H]4[C@@H]12 (stereo not given in full) | 0.716 | 1.77 | -0.163 | -0.815 | -1.07 | -0.0571 | 1.06 | -0.633 (inactive) | -0.354 | -0.236 | -0.449 | -0.984 (inactive) | -1.03 (inactive) | -0.497 (inactive) | 2.58 | 1 (inactive) | -0.117 | -1.64 | -0.68 | -0.208 |
| C[C@]1(C(=O)O)c2ccccc2C(=O)N(Cc2ccccc2)[C@H]1c1ccc(CO)cc1 | 1.63 | -0.646 | -0.116 | -1.03 | -1.24 | 0.869 | 0.521 | -0.319 (inactive) | -0.42 | -0.164 | -1.68 | 1.09 (inactive) | 0.468 (inactive) | 1.37 (inactive) | -0.884 | 0.651 (inactive) | 0.119 | -1.51 | -1.9 | -0.288 |
| C[C@H]1C2=C3C(CC[C@H]4C(OCc5ccc(F)cc5C(F)(F)F)OC[C@](C)([C@@H]34)N(C(=O)OC(C)(C)C)C2)C2COC(=O)OCC21 (stereo not given in full) | 0.42 | -0.119 | -0.0325 | 0.226 | 1.43 | 1.71 | 1.03 | 2.53 (inactive) | 1.61 | 0.44 | 0.63 | -0.271 (inactive) | -1.22 (inactive) | 0.258 (inactive) | 3.52 | -1.4 (inactive) | 0.453 | -0.618 | 1.07 | -0.019 |
| COc1ccc([Si](C)(C)[C@H]2[C@H](CCn3cc([C@H](O)c4ccccc4)nn3)O[C@@]3(C(=O)N(Cc4ccc(N5CCC5=O)cc4)c4ccccc43)[C@@H]2C)cc1 | -0.179 | 1.16 | -0.116 | 0.368 | 0.176 | 0.635 | 0.636 | -2.36 (inactive) | 0.247 | -0.0237 | 1.57 | -0.509 (inactive) | 0.158 (inactive) | 2.14 (inactive) | 0.588 | 1.15 (inactive) | -0.184 | 1.05 | 0.698 | -0.0953 |
| CCCCC(=C=CC[C@@H](O)c1ccc(OCCO)cc1)C[C@@H](O)COCc1ccccc1 | -0.111 | 1.09 | -0.0783 | 0.114 | -1.11 | -0.376 | -0.0622 | -2.2 (inactive) | 0.101 | 0.0743 | 0.989 | -1.24 (inactive) | -2.39 (inactive) | -1.07 (inactive) | 0.146 | 1.69 (inactive) | -0.166 | 1.14 | -0.198 | -0.18 |
| COc1ccc([Si](C)(C)[C@@H]2[C@@H](CCO)O[C@]3(C(=O)N(Cc4cccc(N5C(=O)c6cccc7cccc5c67)c4)c4ccccc43)[C@H]2C)cc1 | 0.385 | -0.106 | -0.156 | 0.691 | -0.314 | 0.779 | 0.966 | -0.34 (inactive) | -0.0576 | -0.236 | 1.22 | 2.2 (inactive) | 2.22 (inactive) | 38.9 (active) | 1.24 | 0.399 (inactive) | -0.0931 | -0.25 | 0.267 | -0.221 |
| CN1C(=O)C2C=CC(C(O)c3c(F)cccc3Cl)N(Nc3ccccc3)C2C1=O (stereo not given) | -0.196 | -0.198 | 0.171 | 0.334 | 1.55 | 1.84 | 1.1 | 0.433 (inactive) | 0.878 | -0.0346 | 1.04 | -0.0908 (inactive) | 1.19 (inactive) | 0.437 (inactive) | 3.44 | -0.757 (inactive) | 0.244 | 0.0319 | 1.07 | 0.0562 |
